Compound activity: PubChem BioAssay, National Center for Advancing Translational Sciences (NCATS)
The sample as a whole holds a higher share of hits than the screen did.
LmPK inhibitor: LmPK (Leishmania mexicana) enzyme inhibition; Potency, µM (highest dose often 57.5 µM), inactives show at the top dose activity change, negative = inhibition, most hits filed as inhibitors; purified LmPK, Kinase-Glo ATP luminescence, 1 h; actives 0.37% (n = 290,000); Q27686; also: potency is read from the fitted curve at half-maximal effect; % is scaled to controls: 0 for no effect and ±100 for the full control effect
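Purified LmPK (0.1 nM) converted ADP (0.1 mM) to ATP with PEP (0.5 mM) in imidazole buffer pH 7.2 with KCl and MgCl2, 1 h at room temperature. ATP was read by Kinase-Glo luminescence; data normalized to uninhibited and no-enzyme controls.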
TbPYK inhibitor: inhibitors of Trypanosoma brucei pyruvate kinase; Potency, µM (doses to about 76.8 µM), for the others: at the highest dose activity, negative = inhibition, hits mostly inhibitors; Q57TT1; actives 0.12% (n = 410,000); AID 624173; TbPYK enzyme, Kinase-Glo Plus ATP luminescence, 45 min; also: potency is read from the fitted curve at half-maximal effect; % is scaled to controls: 0 for no effect and ±100 for the full control effect; nearly all actives have a fitted effect of over 50% in size
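Enzyme and substrate buffer are dispensed first and compound is pin-transferred. ADP at 130 uM final then starts the reaction, which runs 45 min at room temperature. Detection reagent is added for 10 min before luminescence is imaged.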
Giardia FBPA inh: inhibitors of Giardia lamblia fructose-1,6-bisphosphate aldolase | actives 0.71% (n = 290,000) | Potency, µM (titrated, usually from 59.6 µM), without a hit: at the top dose activity, negative = inhibition, hits mostly inhibitors | A8B2U2 | purified Giardia FBPA | AID 2451; also: potency is read from the fitted curve at half-maximal effect; % is scaled to controls: 0 for no effect and ±100 for the full control effect; nearly all actives have a fitted effect of over 55% in size
Target sequence (A8B2U2 whole entry, looked up): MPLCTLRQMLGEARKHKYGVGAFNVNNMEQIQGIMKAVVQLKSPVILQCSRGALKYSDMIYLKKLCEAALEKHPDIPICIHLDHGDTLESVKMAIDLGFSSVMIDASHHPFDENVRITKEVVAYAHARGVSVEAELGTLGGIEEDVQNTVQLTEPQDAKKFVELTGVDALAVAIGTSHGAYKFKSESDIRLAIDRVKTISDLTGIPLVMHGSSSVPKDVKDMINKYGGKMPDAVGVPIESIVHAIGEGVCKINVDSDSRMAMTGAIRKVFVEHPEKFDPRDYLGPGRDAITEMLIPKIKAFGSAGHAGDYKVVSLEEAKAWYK
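40 nM FBPA preincubated 10 min at RT with compound (up to 57.5 uM final), then substrate plus GAPDH/TPI/NAD/arsenate coupling and diaphorase/resazurin added. Fluorescence read after 20 min at RT, 525/598 nm.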
CHX counter: counter-screen for Shiga toxin inhibitors: cycloheximide protein synthesis inhibition. actives 12% (n = 300,000). cell reporter, cycloheximide protein synthesis inhibition counterscreen. AID 2314. max response, %; in the data active = max response mostly above about 13%, no sharp cut-off; inactive = mostly below about 14%; also: read at 38.3 µM for the half of the compounds with a filed dose; 0% is about no effect
Shiga toxin inh: blocks Shiga toxin action in Vero cells; Vero cells, Shiga toxin protein synthesis inhibition reporter; inhibition, % at 38.7 µM; actives 9.2% (n = 290,000); AID 2315; in the data active = inhibition mostly above about 28%, no sharp cut-off; inactive = mostly below about 43%; also: 0% is about no effect
Sm TGR block: S. mansoni TGR enzyme inhibition | Q962Y6 | purified TGR, DTNB reduction, TNB absorbance 405 nm | Potency, µM (top dose mostly 114 µM), for inactives: at the top dose activity change, negative = inhibition, usual class: inhibitors | actives 3% (n = 360,000) | AID 485364; also: potency is read from the fitted curve at half-maximal effect; % is scaled to controls: 0 for no effect and ±100 for the full control effect; nearly all actives have a fitted effect of over 60% in size
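First, TGR (20 nM dispensed) and NADPH were mixed with compound. Second, a 15 min room-temperature incubation followed. Third, further NADPH and then DTNB were added to start the reaction. Finally, TNB absorbance was monitored kinetically.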
The depositor's hits bear a star; ? = inconclusive; / = no result shown; + = active, no number; ! = not confirmed by another sample; [ ] = remark or other dose. Unless noted, calls follow the shape of the dose curve; as a rule, active = well fitted curve in the direction sought with a large enough effect; inconclusive = small, poorly fitted or top-dose-only effect, or another doubt; inactive = no such curve, though single readings can be large; an effect the other way counts as inactive or inconclusive.

SMILES	LmPK inhibitor	TbPYK inhibitor	Giardia FBPA inh	CHX counter	Shiga toxin inh	Sm TGR block
O=S(=O)(NCC1CCCO1)c1ccc(-c2ccc(Cl)cc2)cc1 (stereo not drawn)	3%	-4%	0%	17*	20	8%
COc1ccc(-c2nnc(SCC(=O)Nc3cc(OC)ccc3OC)nc2-c2ccc(OC)cc2)cc1	/	0%	/	/	/	-4%
COCCNC(=O)C1(C)CCN(C(=O)c2ccc(OC)c(F)c2)C1 (stereo not drawn)	/	-3%	/	/	/	/
CC(=O)OCC(NC(=O)C(Cc1ccccc1)NC(=O)OC(C)(C)C)C1OC(n2cc(C)c(=O)[nH]c2=O)C(OC(C)=O)C1OC(C)=O (stereo not drawn)	/	/	4%	11	-14	/
Cc1ccc(C)c(C(=O)COc2ncnc3ccccc23)c1	5%	3%	-1%	28	70*	-6%
O=C1NC(c2cccs2)Nc2sc3c(c21)CCCC3 (stereo not drawn)	-4%	?	?	38*	87*	28µM*
COCCCNC(=O)COc1ccc(Br)cc1Cl	-1%	6%	5%	38*	88*	-6%
CCOC(=O)C1(CCCc2ccccc2)CCN(C(=O)c2ocnc2C)CC1	1%	7%	-5%	8	-1	6%
C=CCNC(=O)c1ccc(-c2ccc([N+](=O)[O-])cc2)o1	3%	-13%	-1%	19*	+	18µM*
CCc1ccc(CNc2ccc3c(c2)ncn3C)cc1	-6%	-6%	-9%	25*	73*	-3%
COc1ccc(NC(=O)Nc2nc3c(s2)CCCC3)cc1	-4%	-10%	-3%	19*	16	0%
O=C(O)c1cccc(N/N=C/c2sc(N3CCOCC3)nc2-c2ccccc2)c1	2%	-23%	20%	128*	176*	-1%
CCCOc1ccc(CNC(=O)C(CC)n2nc(C)c3sc4ccccc4c3c2=O)cc1 (stereo not drawn)	/	-7%	/	/	/	-8%
Cc1cc2nc(-c3ccc(SCc4ccccc4C#N)nc3)[nH]c2cc1C	-4%	0%	1%	34*	46*	2%
CCC(=O)Nc1nnc(SCc2ccccc2F)s1	0%	4%	3%	15	79*	2%
COc1ccc(N2CCN(C(CNC(=O)C(=O)NCc3ccc(F)cc3)c3cccnc3)CC2)cc1 (stereo not drawn)	/	0%	/	/	/	27%
CCOc1ncccc1C(=O)NNC(=O)c1cccc(S(=O)(=O)Nc2ccc(OC)cc2)c1	5%	-1%	/	7	-11	4%
O=C(CC1=NCCNC(c2ccccc2)C1)c1ccccc1O (stereo not drawn)	9%	4%	24%	32*	36*	12%
Cc1ccc(Nc2nc3ccccc3c(=O)[nH]2)cc1C	3%	1%	4%	37*	36*	-12%
Cc1c(C(=O)OCC(=O)c2ccc3c(c2)OCCO3)oc2ccccc12	-4%	4%	1%	36*	59*	-14%
COc1ccccc1NC(=O)/C=C\c1ccco1	-3%	-20%	0%	41*	68*	2.5µM*
Cc1cc(NC(=O)COc2ccccc2C(N)=O)no1	/	3%	/	/	/	/
CCOC(=O)c1ccc(OCC2c3cc(OC)c(OC)cc3CCN2C(=O)c2ccc(S(=O)(=O)N3CCCC3)cc2)cc1 (stereo not drawn)	/	-2%	/	/	/	-2%
CC(=O)N[C@@H]1C(O[C@H]2O[C@H](C(=O)O)C(O)[C@H](O)[C@H]2O)[C@H](O)[C@@H](CO)O[C@H]1O[C@@H]1C(C(=O)O)O[C@@H](O[C@H]2[C@H](O)[C@@H](CO)OC(O)[C@@H]2NC(C)=O)[C@H](O)[C@H]1O (stereo partly drawn)	/	2%	/	/	/	/
Clc1cccc(Cl)c1CNCCCSc1ncccn1	-4%	2%	?	7.1*	9	7%
SMILES	LmPK inhibitor	TbPYK inhibitor	Giardia FBPA inh	CHX counter	Shiga toxin inh	Sm TGR block
CC(C)CN1CCC(=O)N(CCN=[N+]=[N-])CC1	11%	3%	-11%	8	3	4%
Cc1ccc(-c2cc(C(=O)NCCCn3ccnc3)c3cc(Br)ccc3n2)o1	-24%	?	-2%	-1	-3	1.6µM*
COc1ccc(NC(=O)c2nnn(CC(=O)Nc3ccc4c(c3)OCO4)c2N)c(OC)c1	-1%	1%	2%	40	12	-1%
COCCNC(=O)CSc1nnc2[nH]c(=O)cc(C)n12	/	-9%	/	/	/	-118%
Cc1ccc(C(=O)N(c2ccccc2)C2CC(C)N(C(=O)c3ccco3)c3ccccc32)cc1 (stereo not drawn)	-5%	-1%	-9%	18*	31	-7%
Nc1nn(-c2ccccc2)c2ccc([N+](=O)[O-])cc12	7%	-12%	-9%	26*	34	-5%
COCCCNc1oc(-c2ccccc2F)nc1C#N	-3%	-3%	2%	24*	34	4%
